Reference: PubChem BioAssay (NCATS)
Results filed as inconclusive are left out. Activity calls are given as the source filed them. Calls follow the shape of the dose curve; as a rule, active = well fitted curve in the direction sought with a large enough effect; inconclusive = small, poorly fitted or top-dose-only effect, or another doubt; inactive = no such curve, though single readings can be large; an effect the other way counts as inactive or inconclusive.

How the values were obtained:
[1] = target: Glutathione peroxidase 1 (Homo sapiens) (UniProt P07203); test: Primary qHTS Assay for Inhibitors of Recombinant Selenoprotein Glutathione Peroxidase 1 (GPX1) (AID 1845191); also: nearly all actives have a fitted effect of over 65% in size; as to activity, negative = inhibition: % is scaled to controls: 0 for no effect and ±100 for the full control effect
Chain of Glutathione peroxidase 1 (Homo sapiens) (P07203 whole entry, looked up): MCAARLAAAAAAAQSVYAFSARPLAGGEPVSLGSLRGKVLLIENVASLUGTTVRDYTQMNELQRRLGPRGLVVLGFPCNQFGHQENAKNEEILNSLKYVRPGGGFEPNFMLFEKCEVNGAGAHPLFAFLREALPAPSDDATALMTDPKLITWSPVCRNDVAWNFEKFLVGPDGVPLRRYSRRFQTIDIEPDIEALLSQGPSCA
How it was run: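 Recombinant GPX1 (10 nM final) was preincubated with compound for 30 min at room temperature, then reacted with 1 mM GSH, 0.5 mM CHP, 0.5 mM NADPH and 100 nM glutathione reductase; NADPH fluorescence (340/450 nm) was read at 0 and 15 min.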

[2] = target: Phospholipid hydroperoxide glutathione peroxidase GPX4 (Homo sapiens) (UniProt P36969); test: Primary qHTS Assay for Inhibitors of Recombinant Selenoprotein Glutathione Peroxidase 4 (GPX4) (AID 1845192); also: nearly all actives have a fitted effect of over 65% in size; as to activity change, negative = inhibition: series mostly up to about 50 µM; % is scaled to controls: 0 for no effect and ±100 for the full control effect
Chain of Phospholipid hydroperoxide glutathione peroxidase GPX4 (Homo sapiens) (P36969 whole entry, looked up): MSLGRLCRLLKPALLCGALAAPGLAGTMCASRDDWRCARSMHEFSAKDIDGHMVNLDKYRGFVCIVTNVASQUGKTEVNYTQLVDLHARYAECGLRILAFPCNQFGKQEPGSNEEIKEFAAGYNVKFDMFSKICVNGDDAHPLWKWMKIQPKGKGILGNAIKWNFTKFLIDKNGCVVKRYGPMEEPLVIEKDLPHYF
How it was run: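 GR-coupled readout: 100 nM GR, 1 mM GSH, 0.5 mM NADPH; NADPH fluorescence (ex 340/em 450 nm) read at t=0 and after 15 min RT. GPX4 200 nM, preincubated 30 min with compound; substrate 0.5 mM CHP.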

[3] = target: Luciferin 4-monooxygenase (Photinus pyralis) (UniProt P08659); test: Primary firefly luciferase (FLuc) qHTS assay for identification of artifact compounds. (AID 1845220); also: nearly all actives have a fitted effect of over 60% in size;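 as to activity change, negative = inhibition: series mostly up to about 54 µM; plate controls were DMSO vehicle for no effect and no enzyme for full effect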
How it was run: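 Reaction readout was CCD-imaged luminescence, taken 5 min after adding 10 nM purified firefly enzyme to compound-treated wells holding 10 uM luciferin and ATP in pH 7.6 buffer.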

[4] = Primary fluorescence-based thiol-reactive (MSTI) qHTS assay for identification of artifact compounds. (AID 1845221); also: nearly all actives have a fitted effect of over 65% in size; also: potency is read from the fitted curve at half-maximal effect;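 as to activity change, negative = thiol reactive: series mostly up to about 54 µM; thiol-reactive compounds lower the probe fluorescence signal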
How it was run: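 Compounds were incubated 1 h at room temperature in the dark with the MSTI probe (4 uM) in PBS pH 7.4, 2% DMSO. Signals were normalized between Acetyl-MSTI and MSTI.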

[5] = test system: Nanoluciferase (engineered Oplophorus gracilirostris luciferase); test: Primary Nanoluciferase (NLuc) qHTS assay for identification of artifact compounds. (AID 1845222);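 also: NLuc secreted into diluted conditioned medium of S16 cells; series mostly up to about 54 µM; 0% = DMSO and -100% = no enzyme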
How it was run: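 Concentration-response data were obtained by luminescence after 5 min with Nano-Glo substrate at 1:100. The enzyme was diluted S16 NLuc-expressing cell medium, preincubated with compound for 15 min at RT. Curves were fitted with a 4-parameter Hill model.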

[6] = Primary redox qHTS assay for identification of artifact compounds. (AID 1845223); also: potency is read from the fitted curve at half-maximal effect;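 as to redox activity (% of DA3003): 0% = DMSO and 100% = reference compound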
How it was run: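 Amplex Red (25 uM) and HRP (250 mU/mL) in HBSS, with compounds for 15 min, then 250 uM DTT for 30 min, room temperature, dark. Fluorescence 525/598 nm read; normalized to DMSO and 10 uM DA3003; Hill fit.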

COC(=O)C[C@@H]1C(C(=O)O)=CO[C@@H](O[C@@H]2O[C@H](CO)[C@@H](O)[C@H](O)[C@H]2O)/C1=C\COC(=O)/C=C\c1ccccc1
inactive: Potency [1] | Potency [2] | Potency [3] | Potency [4] | Potency [5] | Potency [6]

COc1cc(C(=O)OC[C@H]2O[C@H](O[C@@]3(CO)O[C@@H](CO)[C@H](O)[C@H]3O)[C@H](O)[C@@H](O)[C@@H]2O)ccc1O
inactive: Potency [1] | Potency [2] | Potency [3] | Potency [4] | Potency [5] | Potency [6]

CCCC1=CC2=C(CO1)C(=O)C(C)(OC(=O)c1c(C)cc(OC)cc1O)C(O)C2 (centres undefined)
inactive: Potency [1] | Potency [2] | Potency [3] | Potency [4] | Potency [5] | Potency [6]

CC1OC(O[C@H]2[C@@H](O)C[C@@]3(C)C([C@H](O)C[C@]4(C)C3CC=C3C5CC(C)(C)CC[C@]5(C(=O)OC5OC(CO)C(O)C(O)C5OC5OCC(OC6OCC(OC7OCC(O)C(O)C7O)C(O)C6O)C(OC6OCC(O)(CO)C6O)C5O)CC[C@]34C)[C@]2(C)CO)C(O)C(O)C1O (some centres undefined)
inactive: activity, negative = inhibition [1] -3.12% [at 9.52 µM] | activity change, negative = inhibition [2] -6.84% [at 9.73 µM] | activity change, negative = inhibition [3] 2.08% [at 11.6 µM] | activity change, negative = thiol reactive [4] 280% [at 11.5 µM] | activity, negative = inhibition [5] 3.85% [at 11.6 µM] | redox activity (% of DA3003) [6] 1.03% [at 11.5 µM]

CC1(C)CCCC2(C)C(CO)C3CCC2C31 (centres undefined)
inactive: Potency [1] | Potency [2] | Potency [3] | Potency [4] | Potency [5] | Potency [6]

CC(C)C1=CC2=CCC3[C@](C)(CCC[C@@]3(C)C(=O)O)C2CC1O (some centres undefined)
inactive: Potency [1] | Potency [2] | Potency [3] | Potency [4] | Potency [5] | Potency [6]

CC1(C)CC2C3=CCC4C5(C)CCC(OC6OC(CO)C(O)C(OC7OC(CO)C(O)C(OC8OC(CO)C(O)C(OC9OC(COC%10OC(CO)C(O)C(O)C%10O)C(O)C(O)C9O)C8O)C7O)C6O)C(C)(C)C5CCC4(C)C3(C)CCC2(C(=O)O)CC1O (centres undefined)
inactive: activity, negative = inhibition [1] -11.7% [at 9.52 µM] | outcome [2] inactive [at 9.73 µM] | activity change, negative = inhibition [3] -5.47% [at 11.6 µM] | activity change, negative = thiol reactive [4] 31.3% [at 11.5 µM] | activity, negative = inhibition [5] 0.268% [at 11.6 µM] | redox activity (% of DA3003) [6] 10.1% [at 11.5 µM]

COc1cc(O[C@@H]2O[C@H](CO)[C@@H](O)[C@H](O)[C@H]2O)c(CCC(=O)OC[C@H]2O[C@@H](Oc3cc(OC)c(C4OC(=O)C(C)(O)C4O)cc3CCC(=O)O)[C@H](O)[C@@H](O)[C@@H]2O)cc1C1OC(=O)C(C)(O)C1O (some centres undefined)
inactive: Potency [1] | Potency [2] | activity change, negative = inhibition [3] 1.78% [at 11.6 µM] | activity change, negative = thiol reactive [4] 56% [at 11.5 µM] | activity, negative = inhibition [5] 0.289% [at 11.6 µM] | redox activity (% of DA3003) [6] -16.2% [at 11.5 µM]

COc1cc(C2Oc3c(OC)cc(CCCO[C@@H]4O[C@H](CO)[C@@H](O)[C@H](O)[C@H]4O)cc3C2CO)ccc1O (some centres undefined)
inactive: Potency [1] | Potency [2] | Potency [3] | Potency [5] | Potency [6]
active: Potency [4] 13 µM

C=C[C@H]1[C@H](O[C@@H]2O[C@H](CO[C@@H]3OC[C@](O)(CO)[C@H]3O)[C@@H](O)[C@H](O)[C@H]2O)OC=C2C(=O)OCC[C@H]21
active: Potency [6] 3.27 µM
inactive: Potency [1] | Potency [2] | Potency [3] | Potency [4] | Potency [5]

COC1CCCC/C(C)=C/C2C=C(C)C(C)C3C(CC(C)C)NC(=O)C23C(=O)C1 (centres undefined)
inactive: Potency [1] | Potency [2] | Potency [3] | Potency [4] | Potency [5] | Potency [6]

COc1ccccc1-n1c(SCC(=O)Nc2nc3ccc(C)cc3s2)nc2c(c1=O)SCC2
inactive: Potency [1] | Potency [2] | Potency [3] | Potency [4] | Potency [5] | Potency [6]

N#CCc1ccc(O)cc1O[C@@H]1O[C@H](CO)[C@@H](O)[C@H](O)[C@H]1O
inactive: Potency [1] | Potency [2] | Potency [3] | Potency [5] | Potency [6]
active: Potency [4] 13.1 µM

C=C1CC23CCC4[C@@](C)(CCC[C@@]4(C)C(=O)O)C2CCC1C3 (some centres undefined)
inactive: Potency [1] | Potency [2] | Potency [3] | Potency [4] | Potency [5] | Potency [6]

Cc1onc(-c2ccccc2)c1C(=O)N[C@@H]1C(=O)N2[C@@H]1SC(C)(C)[C@@H]2C(=O)O
inactive: Potency [1] | Potency [2] | Potency [3] | Potency [4] | Potency [5] | Potency [6]

CC(CCC1C(C(=O)O)=CC(=O)CC1(C)C)O[C@@H]1O[C@H](CO)[C@@H](O)[C@H](O)[C@H]1O (some centres undefined)
active: Potency [4] 5.85 µM
inactive: Potency [1] | Potency [2] | Potency [3] | Potency [5] | Potency [6]

C=C1CC[C@H]2[C@@](C)(CCC(O)[C@@]2(C)CO)[C@@H]1C/C=C(/C(=O)O)C(O)CO (some centres undefined)
active: Potency [4] 6.56 µM
inactive: Potency [1] | Potency [2] | Potency [3] | Potency [5] | Potency [6]

COC1=CC(=O)O[C@@H](/C=C/c2ccccc2)[C@@H]1O
inactive: Potency [1] | Potency [2] | Potency [3] | Potency [4] | Potency [5] | Potency [6]

C[C@@H]1O[C@@H](O[C@@H]2[C@@H](O)[C@@H](O)[C@H](O[C@@H]3[C@@H](O)[C@@H](O[C@]4(CO)O[C@H](CO)[C@@H](O)[C@@H]4OC(=O)/C=C/c4ccc(O)cc4)O[C@H](CO)[C@H]3OC(=O)/C=C/c3ccc(O)cc3)O[C@H]2C)[C@H](O)[C@H](O)[C@H]1O
inactive: Potency [1] | Potency [2] | outcome [3] inactive [at 11.6 µM] | activity change, negative = thiol reactive [4] 65.2% [at 11.5 µM] | activity, negative = inhibition [5] 1.58% [at 11.6 µM] | redox activity (% of DA3003) [6] -13.4% [at 11.5 µM]
